This is an account of results in PubChem BioAssay (NCATS).

Inconclusive results are not listed. Values without a mark were called inactive. Active and inactive are the calls of the source. Calls come from the whole dose curve; as a rule, active = well fitted cell-killing curve with a large enough effect; inconclusive = small, poorly fitted or top-dose-only effect; inactive = no such curve, though single readings can be large or run the other way.
Potency is the fitted concentration of half-maximal effect.

This assay in a line: qHTS of pediatric cancer cell lines to identify multiple opportunities for drug repurposing: Primary screen for NB1643 cells (AID 1347099). Note: nearly all actives have a fitted effect of over 50% in size. Particulars: NB1643 neuroblastoma viability, CellTiter-Glo luminescence, 48 h; series mostly up to 46 µM; activity change, negative = cytotoxic: at the top concentration. The source says: Drug repurposing or repositioning has been offered as a strategy for drug development in oncology programs. This approach has special potential for childhood cancers and other rare or orphan diseases, where the expected return on new drug development has been a disincentive to pharmaceuticals. […] In this project we exploit the poly-pharmacology of drugs to discover new indications via phenotypic screening of a panel of 19 well-characterized cell lines derived from solid tumors seen in children and adolescents. The goal is to identify approved drugs with previously unrecognized anticancer properties that has the potential to reveal new mechanisms and biological processes involved in carcinogenesis or drug resistance. We employed a titration-based paradigm (quantitative high-throughput screening or qHTS), where all compounds were tested at multiple concentrations for their effect on cell viability. Concentration-response curves (CRCs) were derived directly from the primary screen, and both potency and efficacy values were used to identify compounds with robust bioactivity profiles. We screened the NIH Chemical Genomics Center (NCGC) Pharmaceutical Collection (NPC) and Mechanism Interrogation Plate (MIPE) small molecule collections of approved and investigational compounds against these cell lines; and measured metabolically active cells after 48 hours of compound treatment as a proxy for cell viability. […] Assay Submitter: Nathalia J. Martinez, National Center for Advancing Translational Sciences, National Institutes of Health, Rockville, MD, USA; email: natalia.martinez@nih.gov Shen, M et al. Quantitative high-throughput phenotypic screening of pediatric cancer cell lines identifies multiple opportunities for drug repurposing. Oncotarget 2017 Dec 19;9(4):4758-4772. PMID 29435139.
The cells were obtained from University of North Carolina (UNC), Pediatric Preclinical Testing Program (PPT), and Coriell Institute (CI). qHTS cell viability assay: Cells were assayed in growth media at a density of 500-1,000 cells/well. Five microliters of cells were dispensed into 1,536-well, white, solid-bottom, TC-treated plates (Greiner Bio One) using a multidrop dispenser and incubated at 37 degrees C, 5% CO2, under a humidified atmosphere for 5 hours. Twenty-three nanoliters of compounds and controls (neutral control DMSO or positive control bortezomib at final concentration of 2.3 µM) were subsequently transferred by Kalypsys pintool. For primary screens, the MIPE collection was tested at 11-point dilutions (final concentrations range from 0.78 nM to 46 µM) and the NPC collection at 8-point dilutions (final concentrations range from 0.59 nM to 46 µM). Compounds tested in follow-up screens were assayed at 11-point dilutions. Cells were incubated for 48 hours, followed by addition of 3 µL of CellTiter-Glo (Promega). After a 15 min incubation at room temperature, samples were analyzed for luminescence intensity using a ViewLux High-throughput CCD imager equipped with clear filters.
On the technique in general: qHTS replaces the single test concentration by a dilution series.
Take `CC(C(=O)O)c1ccc(C(=O)c2ccccc2)s1` (stereo not given): the “activity change, negative = cytotoxic” value is 0%.

As to `O=C(OCc1ccccc1)c1ccccc1`, the “activity change, negative = cytotoxic” value is 11.1%.

On to `O=C(CCN1CCN(CCO)CC1)N1c2ccccc2Sc2ccc(C(F)(F)F)cc21`, for which the “activity change, negative = cytotoxic” value was -8.06%.

`O=C(O)Cc1ccc2c(c1)C(=O)c1ccccc1CO2`: the “activity change, negative = cytotoxic” value was 7.7%.

In the case of `Nc1ccc(O)c(C(=O)O)c1`, the “activity change, negative = cytotoxic” value is 13%.

For the compound `Nc1ccc(C(=O)O)c(O)c1`, the “activity change, negative = cytotoxic” value is 13.9%.

With `CCC1C(=O)OCC1Cc1cncn1C` (stereo not given), the “activity change, negative = cytotoxic” value was 8.93%.

Regarding `Cc1ccc(C(=O)c2ccc(CC(=O)O)n2C)cc1`, the “activity change, negative = cytotoxic” value was 9.93%.

With `O=C(O)Cc1ccc(-c2ccccc2)cc1`, the “activity change, negative = cytotoxic” value is 19.7%.

Take `[O-][n+]1ccccc1SSc1cccc[n+]1[O-]`: the Potency is 92 nM (active).

For `COc1cc2c3cc1Oc1cc(ccc1O)C[C@@H]1c4c(cc(OC)c(O)c4Oc4ccc(cc4)C[C@@H]3N(C)CC2)CC[N+]1(C)C`, the “activity change, negative = cytotoxic” value was -1.39%.

For `Cc1c(N)c(=O)n(-c2ccccc2)n1C`, the “activity change, negative = cytotoxic” value was -10.7%.

`O=C(O)Cc1cccc(-c2cc(CCCCCCc3ccc(O[C@H]4O[C@H](CO)[C@@H](O)[C@H](O)[C@@H]4O)c(-c4cccc(CC(=O)O)c4)c3)ccc2O[C@H]2O[C@H](CO)[C@@H](O)[C@H](O)[C@@H]2O)c1`: the activity change, negative = cytotoxic was 1.92% [at 0.597 µM].

As to `CC(C)OC(=O)c1cc(C(=O)OC(C)C)cc([N+](=O)[O-])c1`, the “activity change, negative = cytotoxic” value is 30.7% [at 92.7 µM].

On to `Nc1cc(-c2ccncc2)c[nH]c1=O`, for which the “activity change, negative = cytotoxic” value was 3.64%.

As for `CC(=O)SCC(CC(=O)c1ccc(C)cc1)C(=O)O` (stereo not given), the “activity change, negative = cytotoxic” value is 5.79%.

Consider `CCCCCCCCCCCCOCCO`, for which the “activity change, negative = cytotoxic” value is 18.7%.

In the case of `O=c1[nH]c2ccccc2n1CCCN1CCN(C(c2ccccc2)c2ccccc2)CC1`, the “activity change, negative = cytotoxic” value was -8.88%.

Regarding `CCCCCCOc1ccccc1C(N)=O`, the “activity change, negative = cytotoxic” value was -17.5%.

Take `CN1CCN(c2cc3c(nn2)Oc2ccccc2N3C)CC1`: the “activity change, negative = cytotoxic” value is 7.01% [at 16.1 µM].

Regarding `CNC(=O)c1c(I)c(NC(=O)CCCCC(=O)Nc2c(I)c(C(=O)O)c(I)c(C(=O)NC)c2I)c(I)c(C(=O)O)c1I`, the “activity change, negative = cytotoxic” value is -4.86%.

With `c1ccc(CCNc2nc(-c3ccccc3)cs2)cc1`, the “activity change, negative = cytotoxic” value is -12.4%.

As to `CC1(C)S[C@@H]2[C@H](NC(=O)[C@H](N)c3ccccc3)C(=O)N2[C@H]1C(=O)O`, the “activity change, negative = cytotoxic” value was 10.8%.

As for `Cc1ccc2c(n1)Oc1ccc(C(C)C(=O)OCC(=O)N(C)C)cc1C2` (stereo not given), the Potency result was “inactive”.

Consider `CCCCCCCCCCCC(=O)[O][Sn]([CH2]CCC)([CH2]CCC)[O]C(=O)CCCCCCCCCCC`, for which the “activity change, negative = cytotoxic” value was 19.7%.

In the case of `O=C(O)c1cc(O)c(O)c(O)c1`, the “activity change, negative = cytotoxic” value is 5.71%.

`O=C(Nc1ccc(C(=O)O)c(O)c1)c1ccccc1`: the “activity change, negative = cytotoxic” value was 1.19%.

For the compound `CCOC(=O)c1ccccc1O`, the “activity change, negative = cytotoxic” value was 32.5%.

In the case of `O=C(O)/C=C\C(=O)O`, the “activity change, negative = cytotoxic” value is 1.99%.

Regarding `c1ccc2sc(SSc3nc4ccccc4s3)nc2c1`, the “activity change, negative = cytotoxic” value was 4.75% [at 16.1 µM].

On to `CN1CC(=O)N/C1=N/C(=O)Nc1cccc(Cl)c1`, for which the “activity change, negative = cytotoxic” value was 18.7%.

Consider `Cc1cc(O)c2ccccc2c1O`, for which the Potency is 18800 nM (active).

`CC(N)C(=O)OC(C)(C)Cc1ccc(Cl)cc1` (stereo not given): the “activity change, negative = cytotoxic” value was -3.33%.

`CO[C@@]1(NC(=O)Cc2cccs2)C(=O)N2C(C(=O)O)=C(COC(N)=O)CS[C@@H]21`: the “activity change, negative = cytotoxic” value was 11.2%.

Take `c1ccc2sc(SN3CCOCC3)nc2c1`: the “activity change, negative = cytotoxic” value is 13.3%.

In the case of `COc1cccc2c1C(=O)c1c(O)c3c(c(O)c1C2=O)C[C@@](O)(C(=O)CO)C[C@@H]3O[C@H]1C[C@H](N)[C@H](O[C@@H]2CCCCO2)[C@H](C)O1`, the Potency was 596 nM (active).

Consider `N=C(N)N`, for which the “activity change, negative = cytotoxic” value is 3.77%.

Turning to `COc1ccnc2c1CCCCC2S(=O)c1nc2ccccc2[nH]1` (stereo not given), the “activity change, negative = cytotoxic” value was 5.07%.

Take `CC(C)(C)c1nnc(NS(=O)(=O)c2ccc(N)cc2)s1`: the “activity change, negative = cytotoxic” value was 30.5%.

On to `Nc1ccc(O)c([N+](=O)[O-])c1`, for which the “activity change, negative = cytotoxic” value is -18.9% [at 92.7 µM].
